# In the supplement of paper PMC11732987, “Enantioselective OTUD7B fragment discovery through chemoproteomics screening and high-throughput optimisation” (Communications Chemistry, 2025):
# Values without a mark were called inactive.
# Compound: COc1cccc(CN(C)C(=O)CCl)c1
# Assay: log2 ratio of Biotin-Ahx-Ub-VS probe labelling (compound/DMSO); higher = less target engagement, active = hit call of the paper (q ≤ 0.05, log2 ratio ≤ -1)
# Settings: compound concentration: 50uM; treatment time: 3 h
# Procedure: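 Round 2 competitive ABPP in HEK293T lysate. Compounds were tested at 50 and 200 µM for 3 h, followed by Biotin-Ahx-Ub-VS enrichment and diaPASEF LC-MS/MS. Values are the average log2 ratio (compound/DMSO) from an unpaired t-test (n=3 treated, n=26 DMSO).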
# Chain of UniProt O00487 (O00487 whole entry): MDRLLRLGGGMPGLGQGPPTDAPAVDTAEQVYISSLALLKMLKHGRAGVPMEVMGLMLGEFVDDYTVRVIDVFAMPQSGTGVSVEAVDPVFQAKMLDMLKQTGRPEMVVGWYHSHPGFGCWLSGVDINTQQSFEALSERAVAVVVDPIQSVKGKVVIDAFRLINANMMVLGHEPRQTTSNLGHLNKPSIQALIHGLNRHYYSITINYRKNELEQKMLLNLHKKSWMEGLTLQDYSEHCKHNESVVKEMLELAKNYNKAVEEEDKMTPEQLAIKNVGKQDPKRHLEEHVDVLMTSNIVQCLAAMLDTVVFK
# Chain of UniProt Q9Y4E8 (Q9Y4E8 whole entry): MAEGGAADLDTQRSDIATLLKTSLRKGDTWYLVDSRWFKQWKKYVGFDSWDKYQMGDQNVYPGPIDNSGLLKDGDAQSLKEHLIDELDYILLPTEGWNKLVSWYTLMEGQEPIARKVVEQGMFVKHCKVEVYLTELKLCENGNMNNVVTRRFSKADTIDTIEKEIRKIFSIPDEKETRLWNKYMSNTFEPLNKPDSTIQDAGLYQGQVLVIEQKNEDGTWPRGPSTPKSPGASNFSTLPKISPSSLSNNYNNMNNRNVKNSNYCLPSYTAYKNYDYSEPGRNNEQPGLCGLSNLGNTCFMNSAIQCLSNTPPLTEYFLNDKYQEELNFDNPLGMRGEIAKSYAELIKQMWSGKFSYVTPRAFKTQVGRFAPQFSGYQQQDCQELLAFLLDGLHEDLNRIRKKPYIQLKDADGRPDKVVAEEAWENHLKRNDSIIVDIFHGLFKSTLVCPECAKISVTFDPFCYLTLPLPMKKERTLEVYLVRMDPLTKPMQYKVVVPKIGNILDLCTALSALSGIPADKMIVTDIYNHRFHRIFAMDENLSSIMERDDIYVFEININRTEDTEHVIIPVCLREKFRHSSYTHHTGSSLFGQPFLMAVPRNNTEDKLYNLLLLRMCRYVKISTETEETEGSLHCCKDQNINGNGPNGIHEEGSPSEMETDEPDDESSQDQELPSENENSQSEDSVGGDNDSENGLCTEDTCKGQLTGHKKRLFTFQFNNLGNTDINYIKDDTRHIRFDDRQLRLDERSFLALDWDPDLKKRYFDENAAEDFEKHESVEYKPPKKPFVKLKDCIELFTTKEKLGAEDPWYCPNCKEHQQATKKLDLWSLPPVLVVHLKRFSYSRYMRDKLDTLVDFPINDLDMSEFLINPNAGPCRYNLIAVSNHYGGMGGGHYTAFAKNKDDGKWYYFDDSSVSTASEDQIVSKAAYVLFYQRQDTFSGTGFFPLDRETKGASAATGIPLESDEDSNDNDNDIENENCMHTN
# Chain of UniProt Q9UPU5 (Q9UPU5 whole entry): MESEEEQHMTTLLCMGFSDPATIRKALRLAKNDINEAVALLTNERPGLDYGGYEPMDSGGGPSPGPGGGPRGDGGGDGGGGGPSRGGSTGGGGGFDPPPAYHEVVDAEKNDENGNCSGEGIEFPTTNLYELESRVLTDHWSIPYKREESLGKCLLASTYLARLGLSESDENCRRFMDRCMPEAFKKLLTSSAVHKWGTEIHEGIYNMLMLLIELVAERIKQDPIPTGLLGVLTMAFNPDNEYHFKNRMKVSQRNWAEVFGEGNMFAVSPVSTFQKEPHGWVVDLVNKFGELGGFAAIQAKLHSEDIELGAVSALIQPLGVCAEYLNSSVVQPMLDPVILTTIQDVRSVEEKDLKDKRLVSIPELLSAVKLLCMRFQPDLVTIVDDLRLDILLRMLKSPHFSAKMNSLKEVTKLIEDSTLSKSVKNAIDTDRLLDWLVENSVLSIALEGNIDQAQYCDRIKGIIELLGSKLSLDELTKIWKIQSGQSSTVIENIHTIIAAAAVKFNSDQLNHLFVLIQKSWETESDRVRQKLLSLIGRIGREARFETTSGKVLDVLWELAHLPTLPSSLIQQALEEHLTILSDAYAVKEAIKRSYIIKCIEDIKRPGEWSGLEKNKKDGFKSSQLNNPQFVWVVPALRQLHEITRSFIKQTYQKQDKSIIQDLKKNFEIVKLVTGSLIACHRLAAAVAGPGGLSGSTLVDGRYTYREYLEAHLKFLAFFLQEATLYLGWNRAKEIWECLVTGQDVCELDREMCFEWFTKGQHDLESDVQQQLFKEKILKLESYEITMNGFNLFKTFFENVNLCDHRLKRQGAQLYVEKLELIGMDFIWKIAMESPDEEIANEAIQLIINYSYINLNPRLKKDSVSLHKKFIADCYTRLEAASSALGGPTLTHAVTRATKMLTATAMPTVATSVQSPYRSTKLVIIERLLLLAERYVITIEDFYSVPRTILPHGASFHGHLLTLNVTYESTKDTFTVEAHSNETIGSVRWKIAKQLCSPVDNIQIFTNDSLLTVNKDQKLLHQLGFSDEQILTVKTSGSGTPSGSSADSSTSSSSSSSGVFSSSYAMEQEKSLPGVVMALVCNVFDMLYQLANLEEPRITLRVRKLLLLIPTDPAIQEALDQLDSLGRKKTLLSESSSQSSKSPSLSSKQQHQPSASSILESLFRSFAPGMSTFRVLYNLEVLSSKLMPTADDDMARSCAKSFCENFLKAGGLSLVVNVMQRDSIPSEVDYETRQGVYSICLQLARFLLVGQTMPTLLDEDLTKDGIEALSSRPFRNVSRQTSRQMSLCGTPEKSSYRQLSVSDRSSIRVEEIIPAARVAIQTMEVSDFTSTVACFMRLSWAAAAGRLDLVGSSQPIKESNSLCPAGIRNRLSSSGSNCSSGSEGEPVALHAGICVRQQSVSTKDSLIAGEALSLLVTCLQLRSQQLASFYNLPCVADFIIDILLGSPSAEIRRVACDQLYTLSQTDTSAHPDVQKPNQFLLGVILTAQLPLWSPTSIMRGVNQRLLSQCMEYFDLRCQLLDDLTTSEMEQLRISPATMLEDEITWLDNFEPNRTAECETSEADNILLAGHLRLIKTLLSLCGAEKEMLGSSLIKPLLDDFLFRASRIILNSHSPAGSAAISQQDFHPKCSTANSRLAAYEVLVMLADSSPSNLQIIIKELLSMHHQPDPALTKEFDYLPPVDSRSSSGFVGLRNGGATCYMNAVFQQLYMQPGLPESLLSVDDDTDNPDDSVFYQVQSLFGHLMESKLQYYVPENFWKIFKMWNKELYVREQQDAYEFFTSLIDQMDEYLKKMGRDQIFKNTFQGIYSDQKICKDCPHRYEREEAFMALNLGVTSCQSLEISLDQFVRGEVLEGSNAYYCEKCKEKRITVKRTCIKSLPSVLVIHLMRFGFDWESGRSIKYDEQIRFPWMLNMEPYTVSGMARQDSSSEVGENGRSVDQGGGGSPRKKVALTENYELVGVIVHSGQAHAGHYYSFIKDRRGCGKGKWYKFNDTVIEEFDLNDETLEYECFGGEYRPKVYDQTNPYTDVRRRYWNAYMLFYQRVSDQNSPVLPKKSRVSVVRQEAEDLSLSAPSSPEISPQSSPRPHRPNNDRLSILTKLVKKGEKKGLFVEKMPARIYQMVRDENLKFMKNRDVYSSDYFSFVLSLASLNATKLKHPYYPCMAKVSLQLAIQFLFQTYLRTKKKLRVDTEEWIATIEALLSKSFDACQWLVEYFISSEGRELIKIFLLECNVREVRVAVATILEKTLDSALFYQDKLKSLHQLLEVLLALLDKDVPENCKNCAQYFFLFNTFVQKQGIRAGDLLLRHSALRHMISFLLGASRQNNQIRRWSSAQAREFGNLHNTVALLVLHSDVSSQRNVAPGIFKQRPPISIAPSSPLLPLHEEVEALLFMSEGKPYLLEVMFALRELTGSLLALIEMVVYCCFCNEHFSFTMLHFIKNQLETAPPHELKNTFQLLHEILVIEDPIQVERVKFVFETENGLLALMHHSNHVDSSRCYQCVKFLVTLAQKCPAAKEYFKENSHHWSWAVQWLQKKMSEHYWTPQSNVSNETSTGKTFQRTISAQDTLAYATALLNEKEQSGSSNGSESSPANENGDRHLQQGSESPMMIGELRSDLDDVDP
# Chain of UniProt Q9UPT9 (Q9UPT9 whole entry): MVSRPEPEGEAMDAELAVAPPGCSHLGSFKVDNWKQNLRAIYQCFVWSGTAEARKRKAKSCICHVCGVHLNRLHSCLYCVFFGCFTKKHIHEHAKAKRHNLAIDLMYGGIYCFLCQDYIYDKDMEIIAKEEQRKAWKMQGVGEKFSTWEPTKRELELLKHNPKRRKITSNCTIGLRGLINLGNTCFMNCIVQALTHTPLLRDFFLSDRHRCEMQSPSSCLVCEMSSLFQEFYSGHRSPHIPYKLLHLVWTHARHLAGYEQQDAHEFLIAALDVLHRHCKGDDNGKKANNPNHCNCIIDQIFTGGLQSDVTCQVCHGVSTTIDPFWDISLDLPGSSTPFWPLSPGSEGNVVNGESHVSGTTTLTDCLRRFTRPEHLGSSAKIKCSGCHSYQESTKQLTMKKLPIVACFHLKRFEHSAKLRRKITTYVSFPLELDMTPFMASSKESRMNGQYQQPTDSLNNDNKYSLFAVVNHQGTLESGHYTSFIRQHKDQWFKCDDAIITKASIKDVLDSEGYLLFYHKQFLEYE
# Chain of UniProt P54252 (P54252 whole entry): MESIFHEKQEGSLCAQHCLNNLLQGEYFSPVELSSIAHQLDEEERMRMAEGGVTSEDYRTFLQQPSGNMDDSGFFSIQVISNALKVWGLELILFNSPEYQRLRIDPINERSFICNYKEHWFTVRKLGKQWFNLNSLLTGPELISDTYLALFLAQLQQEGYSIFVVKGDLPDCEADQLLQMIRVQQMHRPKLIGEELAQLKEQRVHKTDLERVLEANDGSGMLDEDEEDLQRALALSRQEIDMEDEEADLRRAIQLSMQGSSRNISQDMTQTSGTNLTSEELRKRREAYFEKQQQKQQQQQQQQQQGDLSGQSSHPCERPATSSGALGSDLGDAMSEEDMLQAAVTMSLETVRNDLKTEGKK
# Chain of UniProt P15374 (P15374 whole entry): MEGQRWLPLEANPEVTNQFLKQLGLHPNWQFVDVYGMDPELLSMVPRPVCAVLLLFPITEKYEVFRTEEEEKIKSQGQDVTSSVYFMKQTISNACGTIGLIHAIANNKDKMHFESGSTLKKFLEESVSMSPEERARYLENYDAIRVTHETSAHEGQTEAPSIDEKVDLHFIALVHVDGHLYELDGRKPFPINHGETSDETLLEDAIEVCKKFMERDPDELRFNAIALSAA
row,Target,log2 ratio of Biotin-Ahx-Ub-VS probe labelling
1,UniProt Q9UGI0,-0.354
2,PRPF8 (UniProt Q6P2Q9),0.0579
3,USP5 (UniProt P45974),0.274
4,UniProt O00487,-0.186
5,USP7 (UniProt Q93009),-0.4
6,OTUD4 (UniProt Q01804),-0.113
7,USP36 (UniProt Q9P275),-0.0259
8,USP54 (UniProt Q70EL1),-2.86 (active)
9,USP24 (UniProt Q9UPU5),0.0304
10,VCPIP1 (UniProt Q96JH7),-0.139
11,USP28 (UniProt Q96RU2),-0.0726
12,ATXN3 (UniProt P54252),-0.217
13,USP15 (UniProt Q9Y4E8),-0.185
14,EIF3F (UniProt O00303),-0.14
15,MINDY4 (UniProt Q4G0A6),0.225
16,USP14 (UniProt P54578),-0.0931
17,YOD1 (UniProt Q5VVQ6),0.0405
18,USP22 (UniProt Q9UPT9),0.0954
19,USP12 (UniProt O75317),-0.38
20,UCHL3 (UniProt P15374),-0.285

# Same assay, conditions: compound concentration: 200uM; treatment time: 3 h
row,Target,log2 ratio of Biotin-Ahx-Ub-VS probe labelling
1,UniProt Q9UGI0,-0.0472
2,PRPF8 (UniProt Q6P2Q9),0.0324
3,USP5 (UniProt P45974),0.357
4,UniProt O00487,-0.459
5,USP7 (UniProt Q93009),-1.53 (active)
6,OTUD4 (UniProt Q01804),-0.21
7,USP36 (UniProt Q9P275),0.018
8,USP54 (UniProt Q70EL1),-2.26 (active)
9,USP24 (UniProt Q9UPU5),-0.88
10,VCPIP1 (UniProt Q96JH7),-0.277
11,USP28 (UniProt Q96RU2),-0.646
12,ATXN3 (UniProt P54252),-0.786
13,USP15 (UniProt Q9Y4E8),-0.33
14,EIF3F (UniProt O00303),-0.0452
15,MINDY4 (UniProt Q4G0A6),0.167
16,USP14 (UniProt P54578),-0.202
17,YOD1 (UniProt Q5VVQ6),-0.24
18,USP22 (UniProt Q9UPT9),-0.231
19,USP12 (UniProt O75317),0.0984
20,UCHL3 (UniProt P15374),-0.275
